# In PubChem BioAssay (EPA / NIEHS):
# Inconclusive results are not listed. The source made the active and inactive calls. How the source made its calls, unless noted: active means hit-call score of the fitted dose curve at least 0.9, where 1 is the maximum; inconclusive means response in the unintended direction; inactive means score below 0.9.
# How the values were obtained:
# [1] = STM_H9_OrnCyssISnorm_ratio: Stemina devTOX quickPredict H9 human embryonic stem cell (hESC)-based Assay for Ornithine (ORN):Cystine (CYSS) Ratio (AID 2283714)
# Procedure, shortened: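 Steps: H9 hESCs in pluripotent state dosed 72h, medium plus compound renewed every 24h; conditioned medium from the final 24h deproteinized in 40% acetonitrile; ORN and CYSS quantified by UPLC-HRMS with C13 spike-ins; ratio relative to vehicle.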
# [2] = Tanguay_ZF_120hpf_ActivityScore_legacy: (Legacy) Oregon State University Tanguay Lab 120 Hour Post-fertilization zebrafish Assay Score for Activity (AID 2283742);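 on AC50: dechorionated Tropical 5D wild-type zebrafish embryos held singly per well; static exposure from 6 hpf until 120 hpf at 28 °C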
# Procedure, shortened: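 Embryos are staged, enzymatically dechorionated at 4 hpf, placed individually at 6 hpf, then held in test chemical (0.64% DMSO) at 28C until 120 hpf. Mortality and malformations are scored by brightfield, with non-mortality endpoints skipped for dead embryos.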
# [3] = CEETOX_H295R_MTT_cell_viability: Viability Assessment in the CeeTox HT-H295R MTT Assay (AID 2283718; active means hit-call score of the fitted dose curve at least 0.9, where 1 is the maximum; inactive means score below 0.9;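 on AC50: curve fitted both ways so AC50 may mark viability loss or gain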)
# Procedure, shortened: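 MTT reduction (0.5 mg/ml, 4 h at 37 C; absorbance at 570 and 650 nm) gave viability as background-corrected percent change versus controls. H295R cells had 48 h forskolin (10 uM) prestimulation, then 48 h chemical exposure at 0.1% DMSO.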
# [4] = system: Thyroperoxidase (TPO), gene 445522; assay: CCTE_Simmons_GUA_TPO: CCTE's Guaiacol Assay for Thyroperoxidase (TPO) Inhibition, Simmons Lab (AID 2283750)
# Procedure, shortened: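 Porcine thyroid microsomes (25 ug) in 200mM potassium phosphate, preincubated 30 s at 37C with compound (8 concentrations, 5 nM–87.5 uM) and 35mM guaiacol; 1mM H2O2 starts reaction. Absorbance change at 450nm over first 80 s; loss of signal versus DMSO, three replicates.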
# [5] = ArunA_CellTiter_hNC: Viability Assessment in the ArunA Biomedical's Oris Neural Crest (hNC) Cell Migration Assay (AID 2283752)
# Method: ArunA_CellTiter_hNC is a cell-based, single-readout assay that uses human H9-derived embryonic neural crest stem cells (hNC). Measurements were taken 72 hours after chemical dosing in a 96-well plate.ArunA_CellTiter_hNC is an assay component measured from the ArunA_CellTiter_hNC assay. It is designed to make measurements of viability, a form of viability reporter, as detected with fluorescence intensity signals by HCS Fluorescent Imaging technology. Data from the assay component ArunA_CellTiter_hNC was analyzed at the endpoint, ArunA_CellTiter_hNC, in the positive analysis fitting direction relative to DMSO as the negative control and baseline of activity. […]
# To assess the hNP and hNC migration and cell titer endpoints, 60,000 cells per well were plated onto Matrigel in basal growth medium with LIF and bFGF in a 96-well plate format. […] Cell viability in the detection zone was quantitated using a Flexstation3 microplate reader (ex494 nm/em 517 nm). Corresponding cell titer endpoints were assessed for the hNP and hNC cells using the Promega CellTiter Aqueous One Solution Cell Proliferation Assay (Cat no. G3581; CellTiter 96). Finally, to gain insight into the mechanisms by which cells migrate into the detection zone, Ki-67 expression was quantified for 10 additional chemicals in the hNP and hNC systems. […]
# [6] = ArunA_Migration_hNC: ArunA Biomedical's Oris Neural Crest (hNC) Cell Migration Assay (AID 2283755)
# Procedure, shortened: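 Human H9-derived neural crest stem cells, 60,000/well on Matrigel, 16 h at 37C, then 72 h chemical exposure after seeding-stopper removal. Migration into detection zone read as calcein-AM fluorescence (ex494/em517), relative to DMSO.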
# [7] = ArunA_NOG_NucleusCount: ArunA Biomedical's Neurite Outgrowth (NOG) Assay for Nucleus Count (AID 2283756)
# Procedure, shortened: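 Human H9-derived differentiated neurons were exposed for 48 h right after seeding. Hoechst-stained nuclei gated by size and intensity were counted by automated high-content imaging as viable neurons. Loss of signal vs DMSO.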
# [8] = ArunA_NOG_NeuriteLength: ArunA Biomedical's Neurite Outgrowth (NOG) Assay for Neurite Length (AID 2283757)
# Procedure, shortened: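 Differentiated human H9-derived neurons were exposed for 48 h from seeding, then stained with Hoechst and βIII-tubulin. Automated high-content imaging gave total neurite length per valid neuron, counting processes >10 um. Loss of signal was scored versus DMSO.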
# [9] = ArunA_NOG_NeuritesPerNeuron: ArunA Biomedical's Neurite Outgrowth (NOG) Assay for Neurites Per Neuron (AID 2283758)
# Procedure, shortened: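 Differentiated human H9-derived neurons exposed to chemicals for 48 h from seeding, then stained with Hoechst and βIII-tubulin/DyLight 488. Automated imaging counted neurites (processes >10 um) per valid neuron; loss of signal versus DMSO scored.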
# [10] = ArunA_Migration_hNP: ArunA Biomedical's Oris Neuroprogenitor (hNP) Cell Migration Assay (AID 2283754)
# Procedure, shortened: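 Human H9-derived hNP1 neuroprogenitors on Matrigel with LIF/bFGF, plated around seeding stoppers for 16 h at 37C; stoppers removed at start of 72 h chemical exposure. Calcein-AM staining, fluorescence 494/517 nm in detection zone; loss-of-signal vs DMSO; cytochalasin D control.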
smiles,measurement,setting,value
CN1CCN(c2ccccc2/C=C2\SCCN(c3ccc(Cl)c(Cl)c3)C2=O)CC1,AC50,[1],7.71 µM (active)
same,outcome,[2],inactive
Cc1cc(CCN2CCN(c3nsc4ccccc34)CC2)cc2c1NC(=O)CC2(C)C,AC50,[1],7.94 µM (active)
same,AC50,[3],11.1 µM (active)
same,AC50,[2],3.78 µM (active)
O=C(O)c1ccccc1C(c1ccc(O)cc1)c1ccc(O)cc1,outcome,[3],inactive
same,outcome,[2],inactive
same,AC50,[4],118 µM (active)
Nc1cccc2c(N)cccc12,outcome,[1],inactive
same,outcome,[3],inactive
same,outcome,[2],inactive
O=C(O)Cc1cc(I)c(Oc2cc(I)c(O)c(I)c2)c(I)c1,outcome,[1],inactive
same,AC50,[2],3.08 µM (active)
same,outcome,[5],inactive
same,outcome,[6],inactive
same,outcome,[7],inactive
same,outcome,[8],inactive
same,outcome,[9],inactive
CCc1ccc(CCOc2ccc(CC3SC(=O)NC3=O)cc2)nc1 (centres undefined),AC50,[1],84.5 µM (active)
same,outcome,[3],inactive
same,outcome,[2],inactive
O=c1c(-c2ccc(O)cc2)coc2cc(O)ccc12,outcome,[3],inactive
same,outcome,[2],inactive
c1ccc2c(c1)ccc1ccccc12,AC50,[1],78.7 µM (active)
same,outcome,[2],inactive
C[C@@H]1C[C@H]2[C@@H]3CCC4=CC(=O)C=C[C@]4(C)[C@@]3(F)[C@@H](O)C[C@]2(C)[C@@]1(O)C(=O)COP(=O)(O)O,outcome,[1],inactive
same,outcome,[3],inactive
same,outcome,[2],inactive
CCCOC(=O)c1ccc(O)cc1,outcome,[3],inactive
same,AC50,[2],43.3 µM (active)
OCCC(F)(F)C(F)(F)C(F)(F)C(F)(F)C(F)(F)C(F)(F)F,outcome,[2],inactive
Oc1cccc(O)c1,AC50,[3],1.35 µM (active)
same,outcome,[2],inactive
CC1=C(/C=C/C(C)=C/C=C/C(C)=C/C(=O)O)C(C)(C)CCC1,AC50,[1],0.00532 µM (active)
same,AC50,[3],1.21 µM (active)
same,AC50,[2],0.34 µM (active)
c1ccc2cc3c(ccc4ccccc43)cc2c1,outcome,[3],inactive
same,outcome,[2],inactive
O=C(OCCOCCOC(=O)c1ccccc1)c1ccccc1,outcome,[1],inactive
same,outcome,[2],inactive
CC#C[C@]1(O)CC[C@H]2[C@@H]3CCC4=CC(=O)CCC4=C3[C@@H](c3ccc(N(C)C)cc3)C[C@@]21C,AC50,[3],13.4 µM (active)
same,AC50,[2],27.9 µM (active)
CCCCCCCCCCCCCCCS(=O)(=O)Oc1ccccc1,outcome,[3],inactive
same,outcome,[2],inactive
CCN(CC)CCNc1ccc(CNC=O)c2sc3ccc(OC)cc3c(=O)c12,AC50,[1],5.78 µM (active)
same,outcome,[2],inactive
NC(=O)N(O)[C@@H]1C=C[C@H](Oc2cccc(Oc3ccc(F)cc3)c2)C1,outcome,[3],inactive
same,outcome,[2],inactive
C#C[C@]1(O)CC[C@H]2[C@@H]3CCC4=CC(=O)CC[C@@H]4[C@H]3CC[C@@]21C,AC50,[1],74.8 µM (active)
same,AC50,[3],2.31 µM (active)
same,outcome,[2],inactive
CCc1nn(C2CCCCC2)c2cc(C3(C#N)CCC(C(=O)O)CC3)ccc12 (centres undefined),outcome,[3],inactive
same,AC50,[2],0.421 µM (active)
COc1ccc([N+](=O)[O-])cc1N,outcome,[1],inactive
same,outcome,[3],inactive
same,outcome,[2],inactive
COCC(C)OCC(C)O (centres undefined),outcome,[2],inactive
CCOC(=O)CC(O)(CC(=O)OCC)C(=O)OCC,outcome,[2],inactive
CN1CCC[C@H]1c1cccnc1,outcome,[3],inactive
same,outcome,[2],inactive
COC(=O)CCCCC(=O)OC,outcome,[3],inactive
same,outcome,[2],inactive
CCC(=C(c1ccc(O)cc1)c1ccc(OCCN(C)C)cc1)c1ccccc1,outcome,[3],inactive
same,outcome,[2],inactive
O=[N+]([O-])c1ccc(O)cc1,outcome,[3],inactive
same,outcome,[2],inactive
c1ccc2c(c1)Cc1ccccc1-2,outcome,[3],inactive
same,outcome,[2],inactive
CCCCCCCCC(=O)O,outcome,[3],inactive
same,outcome,[2],inactive
CCCCCCCCCCCCc1ccccc1S(=O)(=O)O,outcome,[5],inactive
same,outcome,[10],inactive
same,outcome,[6],inactive
same,outcome,[7],inactive
